10 molecules from PubChem BioAssay (NCI) can be followed below.

About 79,000 compounds went through this panel and 15% of them were active in at least one assay; those are over-represented in the sample as a whole. A number with no mark means an inactive call. Active and inactive are the calls of the source. Cut-off read from the data, not from the text of the source: active = growth inhibition above about 70%; inactive = the rest.

Test [1] is described as follows: NCI Yeast Anticancer Drug Screen. Data for the rad50 strain (AID 155).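 Note: 0% = growth of vehicle-only cultures of the same strain.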 The conditions noted are these: S. cerevisiae rad50 strain growth inhibition, hits give high values. The method in brief: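 A DNA repair-deficient yeast mutant serves as the test organism; compound-induced growth inhibition is calculated against vehicle-treated cells.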
A short description of test [2]: NCI Yeast Anticancer Drug Screen. Data for the mec2-1 strain (AID 157). The conditions noted are these: S. cerevisiae mec2-1 strain, hits give high values. The method in brief:
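Compounds were applied to mec2-1 yeast cells. Their growth was then compared with that of vehicle-treated cultures to give growth inhibition.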

The nature of test [3]: NCI Yeast Anticancer Drug Screen. Data for the sgs1 mgt1 strain (AID 161).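 Note: 0% = growth of cultures given vehicle only.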 The note with it: S. cerevisiae sgs1 mgt1 strain, hits give high values. The procedure, abridged:
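This yeast growth screen uses a strain with defined DNA-repair lesions; compound-treated growth is compared with vehicle-treated growth.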

The nature of test [4]: NCI Yeast Anticancer Drug Screen. Data for the cln2 rad14 strain (AID 165).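 Note: 0% = growth equal to vehicle treated cultures.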 The conditions noted are these: S. cerevisiae cln2 rad14 strain, hits give high values. The method in brief:
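Strain: cln2 rad14 yeast, altered in cell cycle control and DNA damage repair. Read-out: growth inhibition vs vehicle.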

Test [5] can be described thus: NCI Yeast Anticancer Drug Screen. Data for the bub3 strain (AID 167). The conditions noted are these: S. cerevisiae bub3 mutant strain, hits give high values. The method in brief: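 Inhibition values come from growth of compound-treated mutant yeast normalised to vehicle-treated controls.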
Test [6] can be described thus: NCI Yeast Anticancer Drug Screen. Data for the mlh1 rad18 strain (AID 175). The conditions noted are these: S. cerevisiae mlh1 rad18 strain growth inhibition, hits give high values. The method in brief:
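A repair-deficient yeast strain is exposed to test compound, and growth is scored relative to vehicle-treated controls.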

The mark [7] stands for this setting: at 5.0 µM (retest, dose inferred, filed as 0.5).
[8] abbreviates: at 50.0 µM (retest, dose inferred, filed as 5.0).

On to `CCSc1c2ccccc2nc2c(OC)ccc(OC)c12`, for which the growth inhibition is 3% in test [1] (setting [7]); 70% (active) in test [1] (setting [8]); 88.7% (active) in test [1] (at 50.0 µM); -3% in test [2] (setting [7]); 23% in test [2] (setting [8]); 35.4% in test [2] (at 50.0 µM). For the same molecule, the growth inhibition in test [3] (setting [7]) is -7%; in test [3] (setting [8]) it was 30%; in test [3] (at 50.0 µM), 63.1%; in test [4] (setting [7]), -7%; in test [4] (setting [8]), -7%; in test [4] (at 50.0 µM), 48.7%. The growth inhibition in test [5] (setting [7]) is -7%; in test [5] (setting [8]) it was 20%; in test [5] (at 50.0 µM) it was 39.4%; in test [6] (setting [7]), -3%; in test [6] (setting [8]), 54%; in test [6] (at 50.0 µM), 90.3% (active).
On to `CC/C(=C(\CC)c1ccc(O)c(CN(CCO)CCO)c1)c1ccc(O)cc1`, for which the growth inhibition in test [1] (setting [7]) is -3%; in test [1] (setting [8]), 11%; in test [1] (at 50.0 µM), 36.9%; in test [2] (setting [7]), -1%; in test [2] (setting [8]), 5%; in test [2] (at 50.0 µM) it was 22.2%. The growth inhibition in test [3] (setting [7]) is -2%; in test [3] (setting [8]) it was 28%; in test [3] (at 50.0 µM), 69.2%; in test [4] (setting [7]) it was 0%; in test [4] (setting [8]), -1%; in test [4] (at 50.0 µM), 0.6%. For the same molecule, the growth inhibition in test [5] (setting [7]) was -5%; in test [5] (setting [8]), 25%; in test [5] (at 50.0 µM) it was 12.5%; in test [6] (setting [7]), -2%; in test [6] (setting [8]) it was 33%; in test [6] (at 50.0 µM), 73.6% (active).
For `CCCCCCCCNc1nc(Cl)nc2c1cnn2C`, the growth inhibition in test [1] (setting [7]) is 2%; in test [1] (setting [8]), 40%; in test [1] (at 50.0 µM), 0.3%; in test [2] (setting [7]), -1%; in test [2] (setting [8]), 59%; in test [2] (at 50.0 µM), -17.9%. Further, the growth inhibition in test [3] (setting [7]) was 3%; in test [3] (setting [8]), 68%; in test [3] (at 50.0 µM), 24.2%; in test [4] (setting [7]), -4%; in test [4] (setting [8]), 62%; in test [4] (at 50.0 µM) it was -10.6%. Also, the growth inhibition is -5% in test [5] (setting [7]); 80% (active) in test [5] (setting [8]); 42.4% in test [5] (at 50.0 µM); 12% in test [6] (setting [7]); 84% (active) in test [6] (setting [8]); 45.5% in test [6] (at 50.0 µM).
Turning to `C=CCNC(=S)N/N=C/c1nccc(-c2ccccc2)c1C`, the growth inhibition in test [1] (setting [7]) is 37%; in test [1] (setting [8]), 96% (active); in test [1] (at 50.0 µM), 73.3% (active); in test [2] (setting [7]), 29%; in test [2] (setting [8]), 97% (active); in test [2] (at 50.0 µM) it was 81.6% (active). Further, the growth inhibition was 46% in test [3] (setting [7]); 96% (active) in test [3] (setting [8]); 82% (active) in test [3] (at 50.0 µM); 38% in test [4] (setting [7]); 94% (active) in test [4] (setting [8]); 84.7% (active) in test [4] (at 50.0 µM). In addition, the growth inhibition in test [5] (setting [7]) was 54%; in test [5] (setting [8]) it was 95% (active); in test [5] (at 50.0 µM), 84.5% (active); in test [6] (setting [7]) it was 24%; in test [6] (setting [8]), 93% (active); in test [6] (at 50.0 µM), 78.5% (active).
For `CC(C)(COC(=O)Nc1cccc(Cl)c1)[N+](=O)[O-]`, the growth inhibition in test [1] (setting [7]) is 2%; in test [1] (setting [8]), 15%; in test [1] (at 50.0 µM), 88.3% (active); in test [2] (setting [7]), -3%; in test [2] (setting [8]), 6%; in test [2] (at 50.0 µM) it was 5.6%. Also, the growth inhibition in test [3] (setting [7]) is -1%; in test [3] (setting [8]) it was 3%; in test [3] (at 50.0 µM) it was 53.3%; in test [4] (setting [7]), -41%; in test [4] (setting [8]) it was -3%; in test [4] (at 50.0 µM) it was -33.5%. The growth inhibition was -1% in test [5] (setting [7]); 3% in test [5] (setting [8]); 65.7% in test [5] (at 50.0 µM); -1% in test [6] (setting [7]); 6% in test [6] (setting [8]); 82.6% (active) in test [6] (at 50.0 µM).
Turning to `Nc1cc(Cl)ccc1S`, the growth inhibition is 79% (active) in test [1] (setting [7]); 48% in test [1] (setting [8]); 99.5% (active) in test [1] (at 50.0 µM); 99% (active) in test [2] (setting [7]); 89% (active) in test [2] (setting [8]); 99.5% (active) in test [2] (at 50.0 µM). In addition, the growth inhibition in test [3] (setting [7]) was 83% (active); in test [3] (setting [8]), 47%; in test [3] (at 50.0 µM), 99.5% (active); in test [4] (setting [7]), 25%; in test [4] (setting [8]), 53%; in test [4] (at 50.0 µM) it was 99% (active). The growth inhibition in test [5] (setting [7]) was 31%; in test [5] (setting [8]), 91% (active); in test [5] (at 50.0 µM), 99.3% (active); in test [6] (setting [7]), 83% (active); in test [6] (setting [8]), 75% (active); in test [6] (at 50.0 µM), 99.5% (active).
Turning to `N=C(N)Cc1ccc(NC(=O)c2ccc(C(=O)Nc3ccc(CC(=N)N)cc3)cc2)cc1`, the growth inhibition in test [1] (setting [7]) is 3%; in test [1] (setting [8]) it was -8%; in test [1] (at 50.0 µM), 21.4%; in test [2] (setting [7]) it was 2%; in test [2] (setting [8]), 14%; in test [2] (at 50.0 µM) it was 34.2%. For the same molecule, the growth inhibition in test [3] (setting [7]) was -11%; in test [3] (setting [8]), -21%; in test [3] (at 50.0 µM), 78.4% (active); in test [4] (setting [7]), -7%; in test [4] (setting [8]) it was -16%; in test [4] (at 50.0 µM) it was 14.7%. Further, the growth inhibition in test [5] (setting [7]) was -3%; in test [5] (setting [8]), -11%; in test [5] (at 50.0 µM), 56.3%; in test [6] (setting [7]), 2%; in test [6] (setting [8]), -49%; in test [6] (at 50.0 µM), 27.9%.
As for `N#Cc1cccc(C[P+](c2ccccc2)(c2ccccc2)c2ccccc2)c1`, the growth inhibition in test [1] (setting [7]) was 14%; in test [1] (setting [8]), 45%; in test [1] (at 50.0 µM), 78.3% (active); in test [2] (setting [7]), -1%; in test [2] (setting [8]), 22%; in test [2] (at 50.0 µM), 46%. Further, the growth inhibition was 3% in test [3] (setting [7]); 38% in test [3] (setting [8]); 75.8% (active) in test [3] (at 50.0 µM); 8% in test [4] (setting [7]); 6% in test [4] (setting [8]); 42.9% in test [4] (at 50.0 µM). Also, the growth inhibition in test [5] (setting [7]) was 4%; in test [5] (setting [8]) it was 32%; in test [5] (at 50.0 µM), 45.8%; in test [6] (setting [7]), 7%; in test [6] (setting [8]) it was 30%; in test [6] (at 50.0 µM) it was 56.8%.
As to `O=C1OC(=O)c2ccc(S)c3cccc1c23`, the growth inhibition in test [1] (setting [7]) is -35%; in test [1] (setting [8]) it was 95% (active); in test [1] (at 50.0 µM), 81.8% (active); in test [2] (setting [7]), -25%; in test [2] (setting [8]) it was 85% (active); in test [2] (at 50.0 µM), 61.2%. Also, the growth inhibition in test [3] (setting [7]) is -53%; in test [3] (setting [8]), 86% (active); in test [3] (at 50.0 µM) it was 38.6%; in test [4] (setting [7]) it was -42%; in test [4] (setting [8]) it was 68%; in test [4] (at 50.0 µM) it was 36.7%. Also, the growth inhibition was -32% in test [5] (setting [7]); 90% (active) in test [5] (setting [8]); 88.8% (active) in test [5] (at 50.0 µM); -80% in test [6] (setting [7]); 95% (active) in test [6] (setting [8]); 76% (active) in test [6] (at 50.0 µM).
Take `CN(C)c1ccc2c(NCCCCCCNc3ccnc4cc(N(C)C)ccc34)ccnc2c1`: the growth inhibition was 10% in test [1] (setting [7]); 95% (active) in test [1] (setting [8]); 84.5% (active) in test [1] (at 50.0 µM); 7% in test [2] (setting [7]); 97% (active) in test [2] (setting [8]); 91.2% (active) in test [2] (at 50.0 µM). Besides, the growth inhibition in test [3] (setting [7]) is 16%; in test [3] (setting [8]), 98% (active); in test [3] (at 50.0 µM), 53.4%; in test [4] (setting [7]) it was 1%; in test [4] (setting [8]), 92% (active); in test [4] (at 50.0 µM), 29.4%. The growth inhibition in test [5] (setting [7]) was -2%; in test [5] (setting [8]) it was 97% (active); in test [5] (at 50.0 µM), 30.5%; in test [6] (setting [7]), 14%; in test [6] (setting [8]), 95% (active); in test [6] (at 50.0 µM), -5.8%.
